In PubChem BioAssay AID1377 (University of Pittsburgh Molecular Library Screening Center, 2008):
About 830 (0.38%) of roughly 220,000 compounds were called active. For the sample, actives were picked, then their nearest neighbours and some compounds at random. Values without a mark were called inactive.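 The calls were made as follows: active = activation, scaled between plate controls, above about 75% (limit read from the data); inactive = activation under that limit.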

Experiment: inhibitors of zVAD-triggered necroptosis, primary screen, L929 cells (AID 1377);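 also: 0% = zVAD with DMSO and 100% = DMSO alone without zVAD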
Conditions: ATP luminescence, 24 h, at 10 µM, stronger effect = higher value; with zVAD 60 µM unless noted

Compound | viability rescue
O=C(Nc1cccnc1)c1cc([N+](=O)[O-])ccc1Cl | 13.3%
CCCCC(CCC(=O)Nc1ccc(C(=O)OCC)cc1)C(=O)O (stereo unspecified) | 0.34% [with zVAD 20 µM]
COc1c(N2CCN(C(=S)Nc3ccccc3F)C(C)C2)c(F)cc2c(=O)c(C(=O)O)cn(C3CC3)c12 (stereo unspecified) | -0.64%
CCOC(=O)/C(C#N)=C/c1ccc(N2CCCCC2)cc1 | 68.5%
CCc1c(SCCC(=O)O)nc2ccccc2c1C | 5.34%
COc1ccc(-c2nc3cnccn3c2NC(C)(C)CC(C)(C)C)cc1O | 0.13%
CC(=O)NC1C(Oc2ccc(C=O)cc2)OC(COC(C)=O)C(OC(C)=O)C1OC(C)=O (stereo unspecified) | 1.66%
Cc1[nH]c2ccccc2c1SCC(=O)Nc1nccs1 | 1%
CC(=O)Nc1cccc(-c2cnc3ccccc3n2)c1 | 82.7% (active)
Cc1ccccc1NC(=O)NC1(C(=O)N2CCCC2)CCCCC1 | 4.41%
O=C(c1ccco1)N1CCN(C(=O)c2ccc(COc3ccc(F)cc3)o2)CC1 | 77.8% [with zVAD 20 µM] (active)
CCOC(=O)c1cn[nH]c1NC(=S)Nc1ccccc1 | 2.47%
CN(C)S(=O)(=O)Oc1ccccc1C(=O)Nc1ccccc1Cl | -0.16%
COc1ccc(-n2cnc3cc(C(=O)NC4CCCC4)ccc32)cc1 | 76.5% (active)
O=C(O)c1ccccc1-c1ccccc1C(=O)Nc1nccs1 | 1.12%
CCn1c(SCC(=O)Nc2ccc(OC)c(OC)c2)nnc1-c1c[nH]c2ccccc12 | 1.56% [with zVAD 20 µM]
CC(=O)c1cc(C#N)c(SCC(=O)C(C)(C)C)nc1C | 0.46%
Cc1ccc(NC(=O)NC(=O)N(C2CCCCC2)S(=O)(=O)c2ccccc2)cc1 | 2.56%
COCCCNC(=O)c1ccc2c(c1)ncn2-c1ccccc1OC | 13.6%
CCn1c(SCC(=O)Nc2nc3ccc(OC)cc3s2)nnc1-c1ccoc1C | 88.1% [with zVAD 20 µM] (active)
Cc1nc(-c2ccccc2)sc1C(=O)/C=C/c1ccccc1 | 0.15% [with zVAD 20 µM]
CC(C)(C)NC(=O)C(=O)NCc1ccncc1 | 0.53%
CCCCn1c(=O)c(CCC(=O)OCC(=O)Nc2ccc(C)c(Cl)c2)nc2ccccc21 | 0.2% [with zVAD 20 µM]
Cc1ccc(N2C(=O)C(CC(=O)Nc3cccc(F)c3)N(CCc3ccncc3)C2=O)cc1 (stereo unspecified) | 6.31%
Cc1ccccc1NC(=O)CSC1=NCCN1 | 101% [with zVAD 20 µM] (active)
Cn1c(C(=O)NCCCN2CCN(c3cccc(Cl)c3)CC2)cc2c(=O)n(C)c3ccccc3c21 | 4.61%
